Measured values as given in PubChem BioAssay (NCI).
Compounds without any hit were thinned out: in the full panel of roughly 79,000, 15% have a hit. Activity calls are given as the source filed them. No stated cut-off is given here; in the data, active means growth inhibition above about 70%; inactive means the rest.

Tests used:
[1] = NCI Yeast Anticancer Drug Screen. Data for the rad50EPP+ strain (AID 151);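 further: 0% = growth of vehicle-treated control cultures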; conditions: S. cerevisiae rad50 mutant strain, hits give high values
Method in brief: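 Read-out is yeast growth inhibition relative to vehicle; cells used were the rad50EPP+ strain.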

[2] = NCI Yeast Anticancer Drug Screen. Data for the mgt1 strain (AID 153); conditions: S. cerevisiae mgt1 mutant growth inhibition, hits give high values
Method in brief: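 Measured: inhibition of mgt1 yeast growth by compound, normalized to vehicle-treated cultures.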

[3] = NCI Yeast Anticancer Drug Screen. Data for the rad50 strain (AID 155);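 further: 0% = growth of vehicle-only cultures of the same strain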; conditions: S. cerevisiae rad50 strain growth inhibition, hits give high values
Method in brief: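 Cells are treated with compound, grown, and their growth is then scored against vehicle-only cultures of the same repair-deficient yeast strain.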

[4] = NCI Yeast Anticancer Drug Screen. Data for the mec2-1 strain (AID 157); conditions: S. cerevisiae mec2-1 strain, hits give high values
Method in brief: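 Using mec2-1 yeast: add compound, measure growth, express inhibition versus vehicle-treated cultures.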

[5] = NCI Yeast Anticancer Drug Screen. Data for the rad14 strain (AID 159);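 further: 0% = growth of vehicle-treated control cultures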; conditions: S. cerevisiae rad14 strain growth inhibition, hits give high values
Method in brief: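 Readout: yeast growth inhibition, referenced to vehicle-only cultures. Strain bears a defined alteration in DNA damage repair.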

[6] = NCI Yeast Anticancer Drug Screen. Data for the sgs1 mgt1 strain (AID 161);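 further: 0% = growth of cultures given vehicle only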; conditions: S. cerevisiae sgs1 mgt1 strain, hits give high values
Method in brief: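 Compounds are added to genetically altered yeast, and growth is compared with cultures given vehicle alone to give percent inhibition.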

[7] = NCI Yeast Anticancer Drug Screen. Data for the CLN2oe strain (AID 163);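 further: 0% = growth of vehicle-only control cultures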; conditions: S. cerevisiae CLN2oe strain, hits give high values
Method in brief: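 Whole-cell yeast growth assay. A strain engineered for altered cell-cycle control received compound, and inhibition relative to vehicle-treated cultures was recorded.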

[8] = NCI Yeast Anticancer Drug Screen. Data for the cln2 rad14 strain (AID 165);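 further: 0% = growth equal to vehicle treated cultures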; conditions: S. cerevisiae cln2 rad14 strain, hits give high values
Method in brief: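 Yeast strain cln2 rad14, bearing defects in cell cycle control and DNA repair, serves as the test system; values reflect growth inhibition compared with vehicle.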

[9] = NCI Yeast Anticancer Drug Screen. Data for the bub3 strain (AID 167); conditions: S. cerevisiae bub3 mutant strain, hits give high values
Method in brief: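 Part of a panel of yeast mutants defective in DNA damage repair or cell cycle regulation. Each strain is grown with compound, and inhibition is calculated relative to solvent-treated cultures.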

[10] = NCI Yeast Anticancer Drug Screen. Data for the wt2 strain (AID 169);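 further: 0% = growth of vehicle-treated yeast cultures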; conditions: S. cerevisiae wt2 strain growth inhibition, hits give high values
Method in brief: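 Treated yeast vs. vehicle-treated yeast: growth inhibition determined.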

[11] = NCI Yeast Anticancer Drug Screen. Data for the mlh1 strain (AID 171);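 further: 0% = growth of vehicle-treated control cultures of the same strain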; conditions: S. cerevisiae mlh1 strain growth inhibition, hits give high values
Method in brief: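 A yeast strain with a defined genetic lesion serves as the test organism. Cultures receive compound or vehicle, and growth is measured.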

[12] = NCI Yeast Anticancer Drug Screen. Data for the sgs1 strain (AID 173);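 further: 0% = growth of vehicle-only control cultures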; conditions: S. cerevisiae sgs1 mutant, hits give high values
Method in brief: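 A genetically defined yeast mutant is incubated with the test compound, and its growth is compared to that of the same strain given vehicle.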

[13] = NCI Yeast Anticancer Drug Screen. Data for the mlh1 rad18 strain (AID 175); conditions: S. cerevisiae mlh1 rad18 strain growth inhibition, hits give high values
Method in brief: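 Steps: expose repair-defective yeast to compound; measure growth; express inhibition against vehicle-treated controls.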

[14] = NCI Yeast Anticancer Drug Screen. Data for the rad18 strain (AID 177); conditions: S. cerevisiae rad18 mutant growth inhibition, hits give high values
Method in brief: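 Measured value is growth inhibition of a yeast strain bearing a DNA repair alteration, referenced to vehicle-treated cells.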

[15] = at 5.0 µM (retest, dose inferred, filed as 0.5)
[16] = at 50.0 µM (retest, dose inferred, filed as 5.0)

Measured: growth inhibition

CC1(C)CC(=O)C(C=NC(=S)C(N)=S)=C(O)C1
active: [2]; at 100.0 µM 84% | [4]; at 50.0 µM 74.1% | [4]; at 100.0 µM 91% | [7]; at 100.0 µM 96% | [9]; at 100.0 µM 91% | [11]; at 100.0 µM 91% | [13]; [16] 75% | [14]; at 100.0 µM 70%
inactive: [1]; at 1.2 µM -43% | [1]; at 3.7 µM -49% | [1]; at 11.0 µM -46% | [1]; at 33.0 µM -51% | [1]; at 100.0 µM -25% | [2]; at 1.2 µM -13% | [2]; at 3.7 µM 0% | [2]; at 11.0 µM 3% | [2]; at 33.0 µM 21% | [3]; at 1.2 µM -15% | [3]; at 3.7 µM -14% | [3]; [15] -26% | [3]; at 11.0 µM -13% | [3]; at 33.0 µM 6% | [3]; [16] 14% | [3]; at 50.0 µM 15.5% | [3]; at 100.0 µM 69% | [4]; at 1.2 µM -40% | [4]; at 3.7 µM -34% | [4]; [15] -6% | [4]; at 11.0 µM -41% | [4]; at 33.0 µM -19% | [4]; [16] 22% | [5]; at 1.2 µM -18% | [5]; at 3.7 µM -7% | [5]; at 11.0 µM -16% | [5]; at 33.0 µM -18% | [5]; at 100.0 µM 19% | [6]; [15] -2% | [6]; [16] 8% | [6]; at 50.0 µM 35.5% | [7]; at 1.2 µM -35% | [7]; at 3.7 µM -25% | [7]; at 11.0 µM -30% | [7]; at 33.0 µM -10% | [8]; [15] 23% | [8]; [16] 32% | [8]; at 50.0 µM 10.3% | [9]; at 1.2 µM -30% | [9]; at 3.7 µM -20% | [9]; [15] 18% | [9]; at 11.0 µM -24% | [9]; at 33.0 µM -31% | [9]; [16] 38% | [9]; at 50.0 µM 6.15% | [10]; at 1.2 µM -47% | [10]; at 3.7 µM -52% | [10]; at 11.0 µM -59% | [10]; at 33.0 µM -41% | [10]; at 100.0 µM 20% | [11]; at 1.2 µM -31% | [11]; at 3.7 µM -26% | [11]; at 11.0 µM -9% | [11]; at 33.0 µM 6% | [12]; at 1.2 µM -28% | [12]; at 3.7 µM -31% | [12]; at 11.0 µM -29% | [12]; at 33.0 µM -15% | [12]; at 100.0 µM 65% | [13]; [15] -7% | [13]; at 50.0 µM 45.2% | [14]; at 1.2 µM -8% | [14]; at 3.7 µM -4% | [14]; at 11.0 µM -15% | [14]; at 33.0 µM -1%
